# DAX1 StAR inh = DAX1 (NR0B1) inhibitors on StAR promoter, primary screen, cell-based, luminescence, SF-1 (NR5A1), full-length DAX-1. HEK293T StAR-luciferase reporter, SF-1/DAX-1 repression relief. inhibition, % at 6.8 µM. 370,000 compounds, 1.1% hits. AID 652010, 2013;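 active = inhibition above the mean over all tested compounds plus 3 SD, cut at about 3.6% in these data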;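 note: higher inhibition means more luminescence from relief of DAX-1 repression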
# hgDAF12 agonist = H. glycines DAF-12 receptor agonists, primary screen, cell-based, luminescence, HEK293, GAL4 fusion, UAS-luciferase; Nuclear hormone receptor DAF-12 (Heterodera glycines), GAL4 fusion; HEK293 GAL4-hgDAF12 UAS-luciferase reporter, agonist luminescence; normalized to butyrate control; activation, % at 6.8 µM; 370,000 compounds, 1.8% hits;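 active = activation above a cutoff set at the mean of all screened compounds plus 3 SD, cut at about 10% in these data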
# ssDAF-12 act = S. stercoralis DAF-12 nuclear receptor activators, primary screen, cell-based, luminescence, HEK293, GRIP1 co-expression, lit1-tk-luc | HEK293 ssDAF-12/GRIP1 lit1-tk-luc reporter; % of 3 µM dafachronic acid response | activation, % at 6.8 µM | 370,000 compounds, 1% hits | AID 652126, 2013;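 active = activation above the mean over all tested compounds plus 3 SD, cut at about 0.9% in these data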
# hcDAF-12 act = H. contortus DAF-12 nuclear receptor activators, primary screen, cell-based, luminescence, HEK293, lit1-tk-luc reporter | 370,000 compounds, 1.4% hits | HEK293 hcDAF-12 lit1-tk-luc reporter; 0% DMSO, 100% Δ7-dafachronic acid | activation, % at 6.8 µM;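 active = activation above the mean of all tested compounds plus 3 SD, cut at about 5.5% in these data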
# SMARCA2 act = SMARCA2 (BRM) function activators, primary screen, cell-based, luminescence, high throughput; MG213 cells, MMTV-luciferase reporter, dexamethasone, overnight; activation, % at 9.1 µM; 370,000 compounds, 1% hits; in the data active = activation above about 7.8%
# Hits are given with their value; - = inactive; . = no result given. The list is not random: actives were taken first. Their share in the collection is about 4.2%.
SMILES,DAX1 StAR inh,hgDAF12 agonist,ssDAF-12 act,hcDAF-12 act,SMARCA2 act
N#Cc1[nH]nc2nc[nH]c(=O)c12,-,-,-,-,-
O=C(CN1C(=O)NC2(CCCCC2)C1=O)Nc1cccc(S(=O)(=O)N2CCCC2)c1,4.6,-,-,-,-
CCCC1CCC2(CC1)CCC2OC(=S)Nc1ccc(Br)cc1 (stereo not drawn),.,-,-,-,.
Cc1ccc(-c2nnc(Cc3ccc([N+](=O)[O-])cc3)o2)cc1,-,11.8,-,-,-
O=C(Nc1ccccn1)c1ccccc1,3.9,-,-,-,-
COc1cc(C2NC(=S)NC(C)=C2C(=O)Nc2ccc(C)cc2)ccc1O (stereo not drawn),-,11,-,-,-
Cc1nnc(-c2ccccc2)o1,-,-,-,-,-
C/C(=N/Nc1ncc(Br)cn1)c1ccc([N+](=O)[O-])cc1,-,-,-,-,-
O=C1C(=O)N(Cc2ccccc2)C(=O)N1CCN1C(=O)c2ccccc2C1=O,-,-,-,-,-
O=C(CSc1ccc(Br)cc1)NC1CCCCCC1,-,-,1.9,-,-
Cc1nc(-c2ccc3c(c2)OCCO3)cs1,-,-,-,-,-
Cc1ccccc1CN1C(=O)c2ccccc2C1c1nnnn1C(C)C (stereo not drawn),-,-,-,-,-
CS(=O)(=O)c1ccc2nc(NC(=O)c3ccccc3)sc2c1,-,10.5,-,-,-
Cc1cc(-c2n[nH]c(=S)n2N=Cc2ccc(OCc3ccccc3)cc2)n[nH]1,-,-,-,-,-
NS(=O)(=O)c1ccc(CCNC(=O)c2ccc(Cl)c(S(=O)(=O)NCc3ccco3)c2)cc1,-,-,1.3,-,-
CC(C)c1ccccc1NS(=O)(=O)c1cccs1,-,-,-,-,-
O=S(=O)(Nc1cccc2ccccc12)c1cccs1,-,-,-,6.1,-
CCOC(=O)C1CCCN(C(=O)/C=C/c2ccc(Cl)cc2)C1 (stereo not drawn),-,-,-,-,-
CS(=O)(=O)c1ccc2nc(NC(=O)Nc3ccc(Cl)c(Cl)c3)sc2c1,-,-,1.9,-,-
COc1cc(/C=N/N2CCOCC2)ccc1OCc1ccc(Cl)cc1,-,-,-,-,-
N#Cc1ccccc1COC(=O)c1cc(=O)c2ccccc2o1,-,-,-,6.4,-
COc1cc(C)ccc1OCc1cc(C(=O)NC(C)Cn2cncn2)no1 (stereo not drawn),-,11.1,-,-,-
CCOc1ccc(-c2ccc(SCC(=O)Nc3nnc(CC)s3)nn2)cc1,3.7,13,-,-,-
Cc1nn(-c2ccccc2)nc1C(=O)Nc1ccccc1C(=O)NCC1CC1,-,-,-,-,-
Nc1nc(-c2ccc(Oc3ccccc3)cc2)cs1,-,-,-,-,-
SMILES,DAX1 StAR inh,hgDAF12 agonist,ssDAF-12 act,hcDAF-12 act,SMARCA2 act
Cc1c(-c2nc(N)nc(Nc3ccccc3)n2)oc2ccccc12,-,11.0,-,-,-
CC1=C(C(=O)N(C(C)C)C(C)C)CC(CC(=O)NCC2CCCCC2)C(=O)N1Cc1ccc(C(C)(C)C)cc1 (stereo not drawn),-,-,-,-,-
CC(C)(C)c1ccc(OCC(=O)NCC(c2cccs2)N2CCOCC2)cc1 (stereo not drawn),4.3,-,-,-,-
Cc1cccnc1C(NC(=O)C1CCN(CCOc2ccc(Cl)cc2Cl)CC1)c1ccc(Cl)cc1 (stereo not drawn),-,-,-,-,-
COC(=O)N/N=C(\C)c1ccc(Br)cc1,-,-,-,-,-
Cc1cccn2c(=O)c3cc(C(=O)NC(C)c4ccccc4)c(=N)n(CCCn4ccnc4)c3nc12 (stereo not drawn),-,10.8,-,-,-
Cc1ccc(C(=O)Nc2ccc(N3CCCC3)cc2)cc1,-,12.4,-,-,-
CCOC(=O)c1ccc(-n2c(CN3CCN(CC)CC3)nc3ccc([N+](=O)[O-])cc3c2=O)cc1,-,-,-,-,7.9
Cc1cccc(Nc2nc(-c3ccc4c(c3)OCCO4)cs2)c1,-,13,-,5.8,-
Cc1cccc(Nc2nc(-c3ccncc3)cs2)c1,-,11,-,-,-
CC1CCN(C(=O)Cn2nnc(-c3cccs3)n2)CC1,3.6,-,-,-,-
